From ChEMBL document CHEMBL3433997, “St. Jude Leishmania screening dataset” (2016)

Columns and labels:
Assay type in all cases: functional
[1] = target: Solute carrier family 2, facilitated glucose transporter member 1 (Homo sapiens) (UniProt P11166); experiment: ST_JUDE_LEISH: Cytotoxicity at 2uM final concentration against transgenic Leishmania Mexicana promastigotes LmGLUT1 that are glucose transport deficient and complemented with the human glucose transporter GLUT1. Activity is measured by DNA content using SYBR green in vitro
Sequence of Solute carrier family 2, facilitated glucose transporter member 1 (Homo sapiens) (P11166 whole entry): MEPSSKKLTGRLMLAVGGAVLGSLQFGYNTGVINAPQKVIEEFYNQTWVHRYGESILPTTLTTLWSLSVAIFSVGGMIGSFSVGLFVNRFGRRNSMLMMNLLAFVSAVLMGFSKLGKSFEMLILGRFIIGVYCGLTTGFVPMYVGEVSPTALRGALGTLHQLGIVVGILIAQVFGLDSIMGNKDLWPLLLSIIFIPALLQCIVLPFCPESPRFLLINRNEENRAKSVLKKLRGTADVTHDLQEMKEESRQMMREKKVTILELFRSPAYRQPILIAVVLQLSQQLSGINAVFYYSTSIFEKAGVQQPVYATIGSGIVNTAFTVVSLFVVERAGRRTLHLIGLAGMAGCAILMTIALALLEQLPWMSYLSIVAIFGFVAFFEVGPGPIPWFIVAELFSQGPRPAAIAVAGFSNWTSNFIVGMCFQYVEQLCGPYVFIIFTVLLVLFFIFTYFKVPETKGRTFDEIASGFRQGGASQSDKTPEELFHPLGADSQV

[2] = target: Hexose transporter 1 (Plasmodium falciparum) (UniProt O97467); experiment: ST_JUDE_LEISH: Cytotoxicity at 2uM final concentration against transgenic Leishmania Mexicana promastigotes LmPfHT that are glucose transport deficient and complemented with the Plasmodium falciparum hexose transporter. Activity is measured by DNA content using SYBR green in vitro
[3] = target: Glucose transporter (Leishmania mexicana) (UniProt O61059); experiment: ST_JUDE_LEISH: Cytotoxicity at 2uM final concentration against transgenic Leishmania Mexicana promastigotes LmGT2 that are glucose transport deficient and complemented with the L. Mexicana glucose transporter 2. Activity is measured by DNA content using SYBR green in vitro

Row | Compound | inhibition [1] [%] | inhibition [2] [%] | inhibition [3] [%]
1 | CC(C)CNC(=O)c1cncc(-c2ccc(CN3CCC(N4CCCC4)CC3)cc2)c1 | 1.79 | 1.64 | 2.41
2 | CN1CCN(c2ccc(Nc3ccnc4ccc(-c5ccccc5)cc34)cc2)CC1 | 1.32 | 1.83 | -1.67
3 | Cc1ccc(CNC(=O)[C@H](CC(C)C)Nc2cc(C)nc(Nc3ccccc3)n2)cc1 | 3.16 | 4.07 | -0.24
4 | O=C(NCCCCN1CCC(c2ccc3c(c2OCCCO)CCCC3)CC1)c1ccc(-c2ccc(C(F)(F)F)cc2)cc1 | 1.13 | 3.02 | 2.9
5 | Nc1ncc(-c2ccccc2)cc1-c1cccc2ncccc12 | 7.53 | 9.12 | 6.36
6 | N=C(N)NN=CC(=O)Nc1ccc(Br)cc1 | -1.7 | -4.24 | -1.29
7 | CCCC/C=C(\Cl)c1ccc(O)c2c1C[C@H]1C[C@H]3[C@H](N(C)C)C(O)=C(C(N)=O)C(=O)[C@@]3(O)C(O)=C1C2=O | -0.21 | -1.57 | 0.16
8 | CCn1cc(CN2CCCC(C(=O)Nc3ccc(-c4nc5ccccc5[nH]4)cc3)C2)cn1 (stereo unspecified) | 3.25 | 3.52 | 2.06
9 | CN1CCN(CCCN(Cc2ccc(-c3ccc(CNCc4ccc5c(c4)OCO5)cc3)cc2)C(=O)Nc2ccccc2)CC1 | 11.6 | 13.7 | 11
10 | CCCCCCc1cc(Oc2c(I)cc(C[C@H](N)C(=O)O)cc2I)ccc1O | 0.33 | 1.79 | -0.38
11 | COc1cc(C=NN=c2cc(C)[nH]c3ccccc23)cc(OC)c1OC | 3.56 | 4.95 | 1.6
12 | O=C(/C=C/c1ccc(-c2nc3ccc(Cl)cc3[nH]2)cc1)NC1CCN(Cc2ccccc2)CC1 | 1.24 | 1.66 | 3.7
